# Measurements taken from PubChem BioAssay AID1259417 (TB Discovery Research, Infectious Disease Research Institute, 2018).
# Hit rate of the full screen: of about 1,100 compounds, about 760 (69%) were called active. No rule for the calls is given here. The set was probably picked from earlier hits. The list shows a part of the results.
# Assay: M. tuberculosis growth inhibition, HTS (AID 1259417);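 also: bacteria grown with compound for 5 days at 37 °C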
# Conditions: stronger effect = higher value, concentration not given here
# [1] = M. tuberculosis DsRed fluorescence growth inhibition
# [2] = M. tuberculosis growth inhibition
SMILES,inhibition [1],inhibition [2] [%]
CC(C)(C)c1ccc(-n2c(=O)[nH]c3c(C(N)=O)nc(CCc4ccccc4)nc32)cc1,2.16% (inactive),-28.9
Cc1cc(NS(=O)(=O)c2ccc(NC(=O)c3ccc(C(C)(C)C)cc3)cc2)no1,19.1% (inactive),12.2
Cc1ccc(C)c(-c2nnc(NC(=O)c3ccc([N+](=O)[O-])s3)o2)c1,98.9% (active),97.4
O=C(Nc1nnc(-c2ccccc2)o1)c1nc2ccccc2s1,94.3% (active),94.8
O=C(Nc1sc2c(c1C(=O)Nc1ccccc1)CCC2)c1cccc(Br)c1,0.927% (inactive),-1.38
CCOC(=O)CSc1ncc(-c2cccc(Cl)c2)cn1,15% (active),70.5
CC(C)OC(=O)CSc1nnc(-c2ccc(N(C)C)cc2)o1,81.3% (active),91.9
Cc1ccc(NC(=O)N2CCC(c3nc4c(nnn4Cc4cccc(Cl)c4)c(=O)[nH]3)CC2)cc1,97.3% (active),99.6
CSCCC(NC(=O)c1cc([N+](=O)[O-])cc([N+](=O)[O-])c1)c1nc2ccccc2[nH]1 (configuration not stated),51.9% (active),71.3
NC1CCN(c2nc3c(cc2F)c(=O)c(C(=O)O)cn3-c2ccc(F)cc2F)C1 (configuration not stated),98.3% (active),98.4
CCCCOc1ccc(C(=O)Nc2nnc(-c3ccncc3)o2)cc1,18.1% (active),42.4
Cc1cc(C)cc(NC(=O)COc2cccc(C=O)c2)c1,4.11% (inactive),13.2
Cc1cccnc1Nc1nc(-c2ccccn2)cs1,100% (active),100
O=C(c1ccco1)N(CCCn1ccnc1)c1nc2ccc(Cl)cc2s1,97.8% (active),99.1
O=C(CSc1ccc(Br)cc1)Nc1ccccc1F,1.79% (active),46.4
CCOC(=O)CSc1nnc(-c2cc(OC)c(OC)c(OC)c2)o1,85.2% (active),90.4
O=C(COc1cccc2ccccc12)c1ccc(Cl)cc1,17% (active),36.9
O=C(c1cccs1)N(CCCn1ccnc1)c1nc2c(F)cc(F)cc2s1,73.3% (active),81.6
Cc1cccc(Nc2nc(N)nc(CN3CCN(c4cccc(Cl)c4)CC3)n2)c1,33.7% (active),47.4

SMILES,inhibition [1],inhibition [2] [%]
Cc1ccc(NC(=O)C23CC4CCC(CC(C4)C2)C3)cc1,99.7% (active),96.9
Cc1ccn2c(-c3csc(Nc4ccccn4)n3)c(C)nc2c1,98.9% (active),100
CCc1cc2c(=O)c(-c3ccc(OC)cc3)coc2cc1OCC(=O)OC,63.7% (active),86.9
COc1ccc(C(=O)C(CN2CCOCC2)c2ccccc2)cc1 (configuration not stated),42.8% (active),77
CSc1nc2nc3c(c(=O)n2[nH]1)CCCC3,23.8% (active),41.7
Clc1ccc(SCCCn2ccnc2)cc1,100% (active),99.6
COc1ccc(C(=O)Oc2ccc(C(=O)OCc3ccccc3)cc2)cc1OC,3.52% (inactive),-20.9
COc1ccc(OC)c(NC(=O)c2cc3cc(Cl)ccc3oc2=O)c1,12.1% (inactive),21.1
CC12CCC(C(=O)Nc3ccc(OC(F)(F)F)cc3)(CC1=O)C2(C)C (configuration not stated),94.8% (active),81.6
CCC(C)c1ccc(O)c(NC(=S)NC(=O)c2cccnc2)c1 (configuration not stated),99.4% (active),99.7
N#Cc1nc(-c2cccs2)oc1NCCc1ccccc1,100% (active),100
N#CC(=CNc1ccccc1)c1nc2ccccc2[nH]1,34.4% (active),48.7
CCCOc1ccccc1NC(=O)Nc1ccc(Cl)c(Cl)c1,0.884% (inactive),-14.7
[O-][n+]1onc2c3cc(-c4ccccc4)nnc3ccc21,80.6% (active),96.7
O=C(C[n+]1cc(-c2ccc(Cl)c(Cl)c2)n2c1CCC2)N1c2ccccc2Sc2ccccc21,37.7% (active),43.1
COc1ccc(Cl)cc1NC(=O)CC12CC3CC(CC(C3)C1)C2,10.7% (inactive),2.06
CCn1ccnc1CN(C)Cc1cn(-c2cc(C)ccc2C)nc1-c1ccccc1,16.9% (inactive),8.97
CC(C)OC(=O)CSc1nnc(-c2ccc(Cl)cc2Cl)o1,73% (active),86.2
Cc1ccc(S/C=C\C(=O)c2ccccc2)cc1,36.8% (active),37.6

SMILES,inhibition [1],inhibition [2] [%]
CCOC(=O)CSc1nnc(-c2ccc([N+](=O)[O-])cc2)o1,95.7% (active),95.6
CCC(C)NCCOc1ccc(C(C)(C)c2ccccc2)cc1 (configuration not stated),98% (active),94.4
CCOC(=O)COc1ccc(C(=O)Nc2cccc(Cl)c2C)cc1,97.7% (active),97.9
O=C(CSc1nc2cc(Cl)ccc2o1)NCCc1ccccc1,85.8% (active),53
COc1cccc(-c2nnc(NC(=O)C=Cc3cccs3)o2)c1,-4.21% (inactive),4.98
Cc1cccc(OCCCn2cnc3cc(C)c(C)cc32)c1,88% (active),97.5
CC12CCC(C(=O)Oc3cccc4cccnc34)(CC1=O)C2(C)C (configuration not stated),101% (active),100
Cc1cc(Cl)cc2sc(N(CCCn3ccnc3)C(=O)c3ccco3)nc12,97.5% (active),98.4
O=S(=O)(Nc1cc(Sc2cccc3cccnc23)c(O)c2ccccc12)c1ccccc1,3.26% (active),44.3
COc1cc(Br)cc2cc(C(=O)Nc3cccc(C(F)(F)F)c3)c(=O)oc12,10.9% (inactive),29.4
CCOc1ccc(Nc2nc(-c3ccccn3)cs2)cc1,89.5% (active),92
COc1ccccc1NC(=O)CSc1nc(-c2ccccc2)cc(C(F)(F)F)c1C#N,0.888% (inactive),24.8
COc1cccc(NC(=O)CSc2nnc(-c3ccc(Br)cc3)o2)c1,17.3% (inactive),19.2
Cc1nc2cc(C(=O)OCC(=O)NC34CC5CC(CC(C5)C3)C4)ccc2n1-c1ccccc1,-4.71% (inactive),-17.2
COc1ccc(-c2nnc(SCC(=O)OC3CCCCC3)o2)cc1OC,50.5% (active),80.2
O=[N+]([O-])c1ccc(/C=N/n2c(CO)nc3ccccc32)s1,96.6% (active),97.7
O=Cc1ccc2oc3nc4n(c(=O)c3c(=O)c2c1)CCCS4,96.9% (active),95.6
c1ccc(CCNc2nc(-c3ccccn3)cs2)cc1,87.2% (active),86.6
